Inconclusive results are not listed. Where a call stands in place of a potency, no number is given. Activity calls are given as the source filed them. Calls come from the whole dose curve; as a rule, active = well fitted curve in the direction sought with a large enough effect; inconclusive = small, poorly fitted or top-dose-only effect, or another doubt; inactive = no such curve, though single readings can be large; an effect the other way counts as inactive or inconclusive.
Tests used:
[1] = qHTS of pediatric cancer cell lines to identify multiple opportunities for drug repurposing: Primary screen for A673 cells (AID 1347092); note: nearly all actives have a fitted effect of over 45% in size; note: potency is the fitted concentration of half-maximal effect
Method in brief: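 48 h compound exposure, A673, 500-1,000 cells/well, 37 degrees C/5% CO2. MIPE: 11-point, 0.78 nM-46 µM; NPC: 8-point, 0.59 nM-46 µM (final). Readout CellTiter-Glo luminescence after 15 min RT.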

[2] = qHTS of pediatric cancer cell lines to identify multiple opportunities for drug repurposing: Primary screen for SK-N-MC cells (AID 1347093); note: potency is the fitted concentration of half-maximal effect
Method in brief: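 Metabolically active cells were quantified by ATP-dependent luminescence (CellTiter-Glo, 15 min at room temperature) following 48 h treatment. Cells had been plated at 500-1,000 per well and settled for 5 h beforehand.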

[3] = qHTS of pediatric cancer cell lines to identify multiple opportunities for drug repurposing: Primary screen for NB-EBc1 cells (AID 1347095); note: potency is the fitted concentration of half-maximal effect
Method in brief: (§1)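 Viability was measured as metabolically active cells after 48 hours of treatment, read by CellTiter-Glo luminescence. Compounds were tested at multiple final concentrations, giving concentration-response curves.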

[4] = qHTS of pediatric cancer cell lines to identify multiple opportunities for drug repurposing: Primary screen for U-2 OS cells (AID 1347096); note: nearly all actives have a fitted effect of over 50% in size; note: potency is the fitted concentration of half-maximal effect
Method in brief: (§2)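 Cells (500-1,000/well) rested 5 h, then received compounds for 48 h; metabolically active cells were measured by CellTiter-Glo luminescence. Final concentrations spanned up to 46 µM (MIPE, 11-point) or 0.59 nM-46 µM (NPC, 8-point) in primary screens, 11-point in follow-ups.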

[5] = qHTS of pediatric cancer cell lines to identify multiple opportunities for drug repurposing: Primary screen for Saos-2 cells (AID 1347097); note: nearly all actives have a fitted effect of over 40% in size; note: potency is the fitted concentration of half-maximal effect
Method in brief: as §1

[6] = qHTS of pediatric cancer cell lines to identify multiple opportunities for drug repurposing: Primary screen for SK-N-SH cells (AID 1347098); note: nearly all actives have a fitted effect of over 65% in size; note: potency is the fitted concentration of half-maximal effect
Method in brief: as §2

[7] = qHTS of pediatric cancer cell lines to identify multiple opportunities for drug repurposing: Primary screen for NB1643 cells (AID 1347099); note: nearly all actives have a fitted effect of over 50% in size; note: potency is the fitted concentration of half-maximal effect
Method in brief: as §1

[8] = qHTS of pediatric cancer cell lines to identify multiple opportunities for drug repurposing: Primary screen for Rh18 cells (AID 1347102); note: nearly all actives have a fitted effect of over 65% in size; note: potency is the fitted concentration of half-maximal effect
Method in brief: as §2

[9] = qHTS of pediatric cancer cell lines to identify multiple opportunities for drug repurposing: Primary screen for OHS-50 cells (AID 1347103); note: nearly all actives have a fitted effect of over 40% in size; note: potency is the fitted concentration of half-maximal effect
Method in brief: as §2

[10] = qHTS of pediatric cancer cell lines to identify multiple opportunities for drug repurposing: Primary screen for RD cells (AID 1347104); note: nearly all actives have a fitted effect of over 55% in size; note: potency is the fitted concentration of half-maximal effect
Method in brief: as §1

[11] = qHTS of pediatric cancer cell lines to identify multiple opportunities for drug repurposing: Primary screen for MG 63 (6-TG R) cells (AID 1347105); note: nearly all actives have a fitted effect of over 50% in size; note: potency is the fitted concentration of half-maximal effect
Method in brief: as §1

[12] = qHTS of pediatric cancer cell lines to identify multiple opportunities for drug repurposing: Primary screen for control Hh wild type fibroblast cells (AID 1347106);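 note: series mostly up to about 46 µM; a drop in luminescence marks cytotoxicity and a rise apparent proliferation; nearly all actives have a fitted effect of over 55% in size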
Method in brief: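 Viability after 48 h compound treatment at 37C, 500-1,000 cells/well, read as ATP luminescence with CellTiter-Glo. Primary screens used 11-point (MIPE, 0.78 nM-46 µM) or 8-point (NPC, 0.59 nM-46 µM) final concentrations; follow-up screens used 11-point dilutions.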

[13] = qHTS of pediatric cancer cell lines to identify multiple opportunities for drug repurposing: Primary screen for Rh30 cells (AID 1347107); note: series mostly up to about 46 µM; nearly all actives have a fitted effect of over 75% in size
Method in brief: as §2

[14] = qHTS of pediatric cancer cell lines to identify multiple opportunities for drug repurposing: Primary screen for Rh41 cells (AID 1347108); note: nearly all actives have a fitted effect of over 70% in size; note: potency is the fitted concentration of half-maximal effect
Method in brief: as §1

[15] = qHTS of pediatric cancer cell lines to identify multiple opportunities for drug repurposing: Primary screen for LAN-5 cells (AID 1347100); note: potency is the fitted concentration of half-maximal effect
Method in brief: as §2

[16] = qHTS of pediatric cancer cell lines to identify multiple opportunities for drug repurposing: Confirmatory screen for NB1643 cells (AID 1347109); note: nearly all actives have a fitted effect of over 45% in size; note: potency is the fitted concentration of half-maximal effect
Method in brief: as §2

[17] = qHTS of pediatric cancer cell lines to identify multiple opportunities for drug repurposing: Confirmatory screen for A673 cells (AID 1347110);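 note: cells exposed to compound for 48 h before the viability read; nearly all actives have a fitted effect of over 65% in size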; note: potency is the fitted concentration of half-maximal effect
Method in brief: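 Concentration-response curves came straight from titrations: 11 points (0.78 nM to 46 µM) for MIPE and several concentrations (0.59 nM to 46 µM) for NPC in primary, 11 points in follow-up. Readout: ATP luminescence at 48 h.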

[18] = qHTS of pediatric cancer cell lines to identify multiple opportunities for drug repurposing: Confirmatory screen for SK-N-MC cells (AID 1347111);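 note: cells exposed to compound for 48 h before the readout; nearly all actives have a fitted effect of over 70% in size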; note: potency is the fitted concentration of half-maximal effect
Method in brief: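 Seed 500-1,000 cells/well; rest 5 h at 37 degrees C. Pin-transfer compounds, 11-point titration. Incubate 48 h. Add CellTiter-Glo, 15 min RT, read luminescence.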

[19] = qHTS of pediatric cancer cell lines to identify multiple opportunities for drug repurposing: Primary screen for BT-12 cells (AID 1347101); note: nearly all actives have a fitted effect of over 25% in size; note: potency is the fitted concentration of half-maximal effect
Method in brief: as §2

With `O=C(C1CC1)N1CC[C@@H](Cn2c(-c3ccc(-c4ccc5occc5c4)cc3)nc3cnccc32)C1` the Potency [1] was “inactive”, the Potency [2] was 18.7 µM (active) and the Potency [3] was 13.2 µM (active). The Potency [4] was “inactive”, the Potency [5] was “inactive” and the Potency [6] was “inactive”. The Potency [7] was “inactive”, the Potency [8] was “inactive” and the Potency [9] was “inactive”. The Potency [10] was “inactive”, the Potency [11] was “inactive” and the Potency [12] was “inactive”. The Potency [13] was “inactive” and the Potency [14] was “inactive”.
In the case of `OC[C@H](Cc1ccccc1)Nc1nc(Oc2ccc3c(c2)CCC3)nc2c1ncn2Cc1ccc(-c2ccccc2)cc1`, the Potency [1] was “inactive”, the Potency [2] was 1.87 µM (active) and the Potency [4] was “inactive”. The Potency [6] was “inactive”, the Potency [15] was “inactive” and the Potency [8] was “inactive”. The Potency [11] was “inactive”, the Potency [12] was “inactive” and the Potency [13] was “inactive”. The Potency [14] was “inactive”, the Potency [16] was “inactive” and the Potency [17] was 4.65 µM (active). The Potency [18] was 2.33 µM (active).
For `CN(C)c1ccc(Nc2nc(N)n(C(=O)c3c(F)cccc3F)n2)cc1`, the Potency [1] was 2.35 µM (active), the Potency [2] was 0.469 µM (active) and the Potency [5] was 16.6 µM (active). The Potency [6] was 3.83 µM (active), the Potency [7] was 11.8 µM (active) and the Potency [8] was “inactive”. For the same compound, the Potency [11] was 18.7 µM (active), the Potency [12] was “inactive” and the Potency [14] was “inactive”.
With `Cc1c(CCOc2ccc(C(=O)O)cc2)c2cc(Cl)ccc2n1C(c1ccccc1)c1ccccc1` the Potency [1] was 18.7 µM (active), the Potency [2] was 14.8 µM (active) and the Potency [4] was “inactive”. For the same compound, the Potency [5] was “inactive”, the Potency [6] was 24.1 µM (active) and the Potency [8] was “inactive”. For the same compound, the Potency [11] was “inactive”, the Potency [12] was “inactive” and the Potency [14] was “inactive”.
With `O=c1[nH]c(-c2ccc(C(F)(F)F)cc2)nc2c1CSCC2` the Potency [1] was 14.8 µM (active), the Potency [2] was 13.2 µM (active) and the Potency [4] was “inactive”. For the same compound, the Potency [15] was “inactive”, the Potency [8] was “inactive” and the Potency [12] was “inactive”.
With `CO[C@@H]1[C@H](N(C)C(=O)c2ccccc2)C[C@H]2O[C@]1(C)n1c3ccccc3c3c4c(c5c6ccccc6n2c5c31)C(=O)NC4` the Potency [1] was 0.935 µM (active), the Potency [2] was 0.662 µM (active) and the Potency [4] was 3.72 µM (active). For the same compound, the Potency [5] was 0.833 µM (active), the Potency [6] was 1.92 µM (active) and the Potency [15] was 0.526 µM (active). For the same compound, the Potency [8] was 1.32 µM (active), the Potency [9] was 2.17 µM (active) and the Potency [10] was “inactive”. The Potency [11] was 0.743 µM (active), the Potency [13] was “inactive” and the Potency [14] was “inactive”. The Potency [16] was 3.29 µM (active) and the Potency [17] was “inactive”.
For `CC(=O)NC(C)c1ccc(Oc2ccc(OC(C)C)cc2)cc1` (configuration not stated), the Potency [1] was 23.5 µM (active), the Potency [2] was 13.2 µM (active) and the Potency [4] was “inactive”. The Potency [5] was 18.7 µM (active), the Potency [6] was “inactive” and the Potency [19] was 19.3 µM (active). For the same compound, the Potency [9] was 21.7 µM (active) and the Potency [12] was “inactive”.
With `CN(C)C(=O)c1ccc(S(=O)(=O)c2ccc(NC(=O)[C@@](C)(O)C(F)(F)F)c(Cl)c2)cc1` the Potency [1] was 18.7 µM (active), the Potency [2] was 16.6 µM (active) and the Potency [3] was “inactive”. For the same compound, the Potency [4] was “inactive”, the Potency [6] was “inactive” and the Potency [19] was 13.7 µM (active). The Potency [8] was “inactive”, the Potency [12] was “inactive” and the Potency [13] was “inactive”.
With `OCCC#Cc1nc(-c2ccc(F)cc2)c(-c2ccncc2)n1CCCc1ccccc1` the Potency [1] was 18.7 µM (active), the Potency [2] was 18.7 µM (active) and the Potency [3] was 16.6 µM (active). For the same compound, the Potency [6] was “inactive”, the Potency [15] was 16.6 µM (active) and the Potency [9] was 27.3 µM (active). For the same compound, the Potency [11] was 29.6 µM (active), the Potency [12] was “inactive” and the Potency [14] was 18.7 µM (active).
In the case of `CCn1c(-c2nonc2N)nc2c(C#CC(C)(C)O)ncc(OC[C@H]3CCCNC3)c21`, the Potency [1] was 11.8 µM (active), the Potency [2] was 0.469 µM (active) and the Potency [3] was 18.7 µM (active). For the same compound, the Potency [4] was “inactive”, the Potency [7] was 18.7 µM (active) and the Potency [15] was 5.26 µM (active). The Potency [19] was “inactive”, the Potency [8] was “inactive” and the Potency [10] was 23.5 µM (active). For the same compound, the Potency [12] was “inactive” and the Potency [13] was “inactive”.
With `S=C(NCc1ccc2c(c1)OCO2)N1CCN(c2ncnc3c2oc2ccccc23)CC1` the Potency [1] was 1.71 µM (active), the Potency [2] was 4.29 µM (active) and the Potency [6] was “inactive”. For the same compound, the Potency [7] was 8.55 µM (active), the Potency [9] was 1.98 µM (active) and the Potency [11] was “inactive”. The Potency [12] was “inactive” and the Potency [13] was “inactive”.
With `C[C@H](NC(=O)Cc1cc(F)cc(F)c1)C(=O)N[C@@H]1C(=O)N(C)c2ccccc2-c2ccccc21` the Potency [1] was 7.43 µM (active), the Potency [2] was 5.26 µM (active) and the Potency [3] was “inactive”. For the same compound, the Potency [4] was “inactive”, the Potency [6] was 12.1 µM (active) and the Potency [7] was 6.62 µM (active). For the same compound, the Potency [19] was “inactive”, the Potency [8] was “inactive” and the Potency [10] was 16.6 µM (active). The Potency [11] was 11.8 µM (active), the Potency [12] was “inactive” and the Potency [14] was 14.8 µM (active).
With `CCC(=O)N[C@H]1CC[C@H](C(=O)N(C)c2ccc(-c3nc4ccccc4o3)cc2)C1` the Potency [1] was 3.72 µM (active), the Potency [2] was 0.833 µM (active) and the Potency [3] was “inactive”. The Potency [4] was “inactive”, the Potency [5] was “inactive” and the Potency [6] was 0.961 µM (active). For the same compound, the Potency [7] was 1.66 µM (active), the Potency [8] was “inactive” and the Potency [9] was 19.3 µM (active). For the same compound, the Potency [10] was 3.32 µM (active) and the Potency [13] was “inactive”.
In the case of `CCc1cncnc1N1CCN(Cc2nc3ccc(C(F)(F)F)cc3[nH]2)CC1`, the Potency [1] was 29.6 µM (active), the Potency [2] was 23.5 µM (active) and the Potency [4] was “inactive”. The Potency [19] was 12.2 µM (active), the Potency [9] was 15.3 µM (active) and the Potency [12] was “inactive”.
With `Cc1cn[nH]c1` the Potency [1] was “inactive”, the Potency [2] was “inactive” and the Potency [4] was “inactive”. The Potency [5] was “inactive”, the Potency [6] was “inactive” and the Potency [7] was “inactive”. The Potency [15] was “inactive”, the Potency [8] was “inactive” and the Potency [9] was 0.611 µM (active). The Potency [11] was “inactive”, the Potency [12] was “inactive” and the Potency [13] was “inactive”. The Potency [16] was “inactive”, the Potency [17] was “inactive” and the Potency [18] was “inactive”.
With `CCCS(=O)(=O)Nc1ccc(F)c(C(=O)c2c[nH]c3ncc(Cl)cc23)c1F` the Potency [1] was 18.7 µM (active), the Potency [2] was 4.18 µM (active) and the Potency [5] was 11.8 µM (active). The Potency [6] was 19.2 µM (active), the Potency [7] was 20.9 µM (active) and the Potency [9] was 13.7 µM (active). The Potency [10] was 18.7 µM (active) and the Potency [14] was “inactive”.

Reference: PubChem BioAssay (NCATS)
